SMARCA2 activ: increases SMARCA2 function in MMTV reporter cells; AID 652017; activation, % at 9.1 µM; 370,000 compounds, 1% hits; MG213 cells, MMTV-luciferase reporter, dexamethasone, overnight; in the data active = activation above about 7.8%
FAS-TE inh: inhibitors of human fatty acid synthase thioesterase domain; P49327; recombinant FAS-TE, OMFH fluorogenic substrate, fluorescence endpoint; inhibition, % at 15 µM; 360,000 compounds, 0.67% hits;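 active = compounds whose normalised, plate-corrected inhibition of enzyme fluorescence in the single-dose primary screen is 50% or more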
proKLK7 act: activators of human kallikrein-7 zymogen | activation, % at 7 µM | purified proKLK7, EDANS-DABCYL substrate fluorescence; 100% is mature enzyme control, 0% vehicle | 370,000 compounds, 0.9% hits;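 active = activation above the mean of all tested compounds plus 3 SD, computed per campaign excluding outliers beyond control limits, cut at about 13% in these data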
GAA850 FXN act: frataxin GAA850 promoter activation. HEK293 lucGAA850 FXN promoter luciferase reporter, 24 h; percent of 10 µM SAHA response. activation, % at 6 µM. 360,000 compounds, 0.56% hits. AID 540364;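 active = activation above the average of all compounds screened plus 3 SD, cutoff fixed separately per campaign, cut at about 7.5% in these data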
FAS-TE inh conf: confirmation of human fatty acid synthase thioesterase inhibitors; 2,300 compounds, 45% hits; recombinant FAS-TE, OMFH fluorogenic substrate, fluorescence; shares compounds with FAS-TE inh; inhibition, % at 15 µM;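 active = compounds inhibiting the enzyme by at least 50% at 15 µM in any one of the replicates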
Large screens that a line does not name were inactive (follow-up assays come after a bar, where shown). This is a sample that favours compounds with a hit; in the whole collection about 2.9% have one here.

Cc1ccc(Cn2cc(CN3[C@H](c4ccccc4)COc4cc(Br)ccc4S3(=O)=O)nn2)cc1	none (no result: FAS-TE inh, GAA850 FXN act)
COc1ccc(C(=O)CN(CCC(=O)O)S(=O)(=O)c2ccc([N+](=O)[O-])cc2)cc1	FAS-TE inh 71 | FAS-TE inh conf 80
O=S(=O)(Nc1cccnc1)c1cccc(C(F)(F)F)c1	none
CCC1CCCCN1c1ccc([N+](=O)[O-])cc1/C=N/NC(=O)Cn1c2ccccc2c(=O)c2ccccc21 (stereo unspecified)	FAS-TE inh 60 | FAS-TE inh conf inactive
CCCCNC(=O)C[C@@H]1C(=O)N2CCCC3=C2[C@@]1(C(=O)OC)CCCC3	none (no result: FAS-TE inh, GAA850 FXN act)
CCOC1=C2[C@H](c3ccccc3)N(S(=O)(=O)c3ccccc3)C[C@H]2n2c(=O)n(-c3ccccc3)c(=O)n2C1	FAS-TE inh 73 (no result: GAA850 FXN act) | FAS-TE inh conf inactive
CN(Cc1cccc(F)c1)C(=O)Cc1ccc(S(=O)(=O)N2CCOCC2)s1	none
CCOC(=O)c1cccc(N2C(=O)C3C(C2=O)C2C=CC3C23CC3)c1 (stereo unspecified)	none
CCOC(=O)c1cc2c(=O)n3ccccc3nc2n(C(C)C)c1=NC(=O)c1c(-c2c(F)cccc2Cl)noc1C	FAS-TE inh 94 | FAS-TE inh conf inactive
C[C@@H]1CN([C@H](C)CO)C(=O)c2cc(NC(=O)Nc3ccc(F)cc3)ccc2O[C@@H](C)CCCCO[C@H]1CN(C)S(=O)(=O)c1ccc(Cl)cc1	FAS-TE inh 69.1 (no result: GAA850 FXN act) | FAS-TE inh conf inactive
CNS(=O)(=O)c1ccc2c(c1)C(=O)c1cc(S(=O)(=O)NC)ccc1CC2	FAS-TE inh 82 | FAS-TE inh conf 91
COc1ccc(/C=C/C(=O)Nc2cc(S(=O)(=O)N3CCCCC3)ccc2N2CCCCC2)cc1OC	FAS-TE inh 90 | FAS-TE inh conf inactive
Cc1c(C(=O)NCc2ccc3c(c2)OCO3)sc(=O)n1Cc1ccc(S(=O)(=O)N(C)C)cc1	none
Cc1ccc([N+](=O)[O-])cc1NC(=O)CCc1ccccc1	FAS-TE inh 50 | FAS-TE inh conf 52
Cc1c(OCC(=O)NC(Cc2ccc(Cl)cc2)C(=O)O)ccc2c(-c3ccccc3)cc(=O)oc12 (stereo unspecified)	FAS-TE inh 55 | FAS-TE inh conf 62
COc1ccc2c(c1)OC[C@H]1[C@H]2N2C(=O)CN(Cc3ccc(C)cc3)C(=O)[C@@]2(C)[C@H]1c1ccccc1	FAS-TE inh 62 | FAS-TE inh conf inactive
O=C(Cn1cc(C(=O)C2CC2)c2ccccc21)NCc1ccc2c(c1)OCO2	FAS-TE inh 59 | FAS-TE inh conf 55
N#CC1(NC(=O)COC(=O)c2cc([N+](=O)[O-])ccc2N2CCCC2)CCCCC1	FAS-TE inh 66 | FAS-TE inh conf 75
CCN1C(=O)[C@H]2[C@@H](c3ccc(C)cc3)N3C(=O)N(c4ccc(C)cc4)C(=O)[C@@]3(CC)[C@H]2C1=O	none
C[C@]12C(=O)N(c3ccc(Br)cc3)C(=O)N1[C@@H]1c3ccccc3OC[C@@H]1[C@H]2c1ccccc1	none
CCOC(=O)c1c(NC(=O)CSc2ncnc3ccccc23)sc(C(C)=O)c1C	FAS-TE inh 50.1 | FAS-TE inh conf inactive
Cc1ccn2c(=O)nc(SCC(=O)N3N=C(c4cccs4)CC3c3ccc(F)cc3)nc2c1 (stereo unspecified)	FAS-TE inh 54 | FAS-TE inh conf 46
Cc1ccccc1-c1nnc(-c2ccccc2)o1	none
O=C1OCCN1C(=O)[C@H]1[C@H](c2ccc(F)cc2)C(c2ccc(F)cc2)=NN1c1ccc(Br)cc1	FAS-TE inh 84 (no result: SMARCA2 activ, proKLK7 act) | FAS-TE inh conf inactive
N#Cc1c(-c2ccco2)cc(-c2ccc(F)cc2)nc1N	none
O=C(O)c1ccc(N/N=C/c2c[nH]c3ccccc23)cc1	none
CC(=O)Nc1ccc(N2S(=O)(=O)c3ccccc3S2(=O)=O)cc1	none
O=C(NCCCN1CCCC1=O)c1cc(-c2ccc(F)cc2)nc2ccccc12	none
Cc1cccc(C2=NN(c3ccc(Br)cc3)[C@@H](C(=O)N3CCOC3=O)[C@@H]2c2ccc([N+](=O)[O-])cc2)c1	FAS-TE inh 85 | FAS-TE inh conf inactive
O=C(CCCc1ccccc1)Nc1cccc([N+](=O)[O-])c1	FAS-TE inh 66 | FAS-TE inh conf 60
NS(=O)(=O)c1ccc(CCNC(=O)c2cc(-c3ccco3)nc3ccccc23)cc1	none
CC(NS(=O)(=O)/C=C/c1ccccc1)C(=O)O (stereo unspecified)	none
CCN1C(=NCCOC)N[C@@H](c2cccs2)C(C(=O)OC)=C1C	none
CCOC(=O)c1c(NC(=O)CSc2nnc(-c3ccccc3C)n2C)sc(C(C)=O)c1C	FAS-TE inh 58.8 | FAS-TE inh conf 67.6
COc1ccc(CNCC#Cc2ccc(C(F)(F)F)cc2)c(OC)c1	none (no result: FAS-TE inh, GAA850 FXN act)
CC(CCc1ccccc1)NC(=O)COC(=O)c1cc(NS(=O)(=O)c2ccc(Cl)c([N+](=O)[O-])c2)ccc1O (stereo unspecified)	FAS-TE inh 55 | FAS-TE inh conf 62
O=C1OCCN1C(=O)[C@H]1[C@H](c2ccc(Cl)cc2)C(c2ccc(F)cc2)=NN1c1ccccc1	FAS-TE inh 74 | FAS-TE inh conf inactive
Cc1ccc(-c2nnc3ccc(SCC(=O)N4CCCc5ccccc54)nn23)cc1	FAS-TE inh 74 | FAS-TE inh conf 70
O=c1[nH]cnc2c1c(-c1ccccc1)cn2-c1ccccc1	none
CN(C)c1nc(C(F)(F)F)cc(=O)[nH]1	none
CCC(CO)n1c(SCc2cc([N+](=O)[O-])cc3c2OCOC3)nc2ccccc2c1=O (stereo unspecified)	FAS-TE inh 54 | FAS-TE inh conf inactive
Cc1cc(C)c(C#N)c(SCC(O)COc2ccc(Br)cc2)n1 (stereo unspecified)	FAS-TE inh 63 | FAS-TE inh conf inactive
Cc1cc(-c2nnc(CSc3nnc(NC(=O)c4ccc(C(C)(C)C)cc4)s3)o2)ccc1[N+](=O)[O-]	FAS-TE inh 75 | FAS-TE inh conf inactive
CCOC(=O)Nc1ccc2c(CN3C(=O)NC4(CCCC4)C3=O)cc(=O)oc2c1	none
Cc1c(NC(=O)C(C)OC(=O)c2cc(-c3cccc4ccccc34)nc3ccccc23)c(=O)n(-c2ccccc2)n1C (stereo unspecified)	FAS-TE inh 73 | FAS-TE inh conf inactive
O=C(NN1C(=O)c2ccccc2NC1c1ccccn1)c1ccc([N+](=O)[O-])cc1 (stereo unspecified)	none
O=C(c1ccccc1)c1nc2ccccc2n(CCCn2c(=O)c(C(=O)c3ccccc3)nc3ccccc32)c1=O	FAS-TE inh 60 | FAS-TE inh conf inactive
O=C(CN1CCN(c2ccccc2)CC1)Nc1cccc([N+](=O)[O-])c1	FAS-TE inh 51 | FAS-TE inh conf 50
N#CCCN(C(=O)COC(=O)c1cccc(S(=O)(=O)N2CCCCCC2)c1)c1ccc(F)cc1	none

High-throughput results from PubChem BioAssay.
